Results on eight compounds are retold here after PubChem BioAssay (NCI).

Structures are written as SMILES. The panel holds about 83,000 compounds, 20% with a hit somewhere; the sample as a whole holds those more often.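 Assay: single dose, 48 h. Readout: percent growth (0 = no net growth; negative = cell death). Active: <10.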 A number with no mark means an inactive call. The source made the active and inactive calls.

Test systems include SK-MEL-2 melanoma; EKVX NSCLC; SN12C renal; UO-31 renal; TK-10 renal; ACHN renal; CAKI-1 renal; A498 renal; CCRF-CEM leukemia; MOLT-4 leukemia; SR leukemia; RPMI-8226 leukemia; OVCAR-5 ovarian; OVCAR-4 ovarian; SK-OV-3 ovarian; IGROV1 ovarian; OVCAR-3 ovarian; HS 578T breast; NCI/ADR-RES ovarian; OVCAR-8 ovarian.
What all share (experiment): NCI-60 one-dose screen, 48 h (100 = growth as untreated, 0 = no growth, -100 = all killed)
Common to all, as to settings: 10 µM unless noted

On to `Cc1ccc(C(C)C)cc1C(=O)C[n+]1ccccc1`, for which the growth was 107% with SK-MEL-2 melanoma; 99.7% with EKVX NSCLC; 102% in the assay on SN12C renal; 87.5% in the assay on UO-31 renal; 103% in the assay on TK-10 renal; 95.6% in the assay with ACHN renal. The growth was 99.6% with CAKI-1 renal; 81.5% with A498 renal; 113% in the assay on CCRF-CEM leukemia; 88.4% in the assay on MOLT-4 leukemia; 86.1% in the assay on SR leukemia; 114% in the assay on RPMI-8226 leukemia. For the same compound, the growth with OVCAR-5 ovarian is 91.1%; with OVCAR-4 ovarian, 101%; with SK-OV-3 ovarian, 97.7%; in the assay on IGROV1 ovarian, 98.6%; with OVCAR-3 ovarian, 101%; with HS 578T breast, 100%.
As for `CCc1ccc(Oc2c(-c3ccc(OCc4ccc(Cl)cc4)cc3O)nn(C)c2C(F)(F)F)cc1`, the growth in the assay with SK-MEL-2 melanoma is -30.7% (active); with EKVX NSCLC it was 9.36% (active); with SN12C renal, 4.95% (active); in the assay on UO-31 renal it was -22.9% (active); with TK-10 renal it was -1.88% (active); in the assay on ACHN renal, 5.42% (active). The growth in the assay with CAKI-1 renal was 3.34% (active); with A498 renal, -22.6% (active); in the assay on CCRF-CEM leukemia, 1.82% (active); in the assay on MOLT-4 leukemia, -13.6% (active); in the assay with SR leukemia, -26.4% (active); in the assay on RPMI-8226 leukemia it was -16.8% (active). The growth in the assay on OVCAR-5 ovarian was 13.2%; in the assay on OVCAR-4 ovarian, 12.5%; in the assay with SK-OV-3 ovarian, -6.92% (active); in the assay with IGROV1 ovarian, 24.3%; in the assay on OVCAR-3 ovarian, -20.9% (active); with HS 578T breast, 7.74% (active). Besides, the growth with NCI/ADR-RES ovarian was -3.62% (active).
Turning to `c1ccc2cc(C[n+]3ccn(CCCCCCCCCCCCn4cc[n+](Cc5ccc6ccccc6c5)c4)c3)ccc2c1`, the growth in the assay with SK-MEL-2 melanoma was -69.9% (active); in the assay with EKVX NSCLC, -62.6% (active); in the assay with SN12C renal, -76.4% (active); in the assay with UO-31 renal, 24.2%; in the assay on TK-10 renal, -48.2% (active); in the assay on ACHN renal, 10.5%. Moreover, the growth was 41.9% in the assay with CAKI-1 renal; -32.6% (active) in the assay on A498 renal; -68.3% (active) with CCRF-CEM leukemia; -69.7% (active) with MOLT-4 leukemia; -50% (active) with SR leukemia; -70.7% (active) in the assay with RPMI-8226 leukemia. Also, the growth in the assay with OVCAR-5 ovarian was -25.3% (active); in the assay on OVCAR-4 ovarian, -60.1% (active); in the assay on SK-OV-3 ovarian, -47.9% (active); with IGROV1 ovarian, -73.8% (active); with OVCAR-3 ovarian it was -88.7% (active); in the assay on HS 578T breast it was -59.2% (active). In the assay with NCI/ADR-RES ovarian, the growth is 61.7%.
`CCCCNC(=O)Oc1ccc(/C(=C(\C)c2ccc(Cl)cc2)c2ccc(OCCN3CCCCC3)cc2)cc1`: the growth with SK-MEL-2 melanoma is 98.6%; with EKVX NSCLC, 76.9%; in the assay with SN12C renal, 80.5%; in the assay with UO-31 renal, 58.8%; in the assay with TK-10 renal, 87%; with ACHN renal, 94%. For the same compound, the growth with CAKI-1 renal was 92.5%; in the assay on A498 renal, 85.2%; in the assay with CCRF-CEM leukemia, 72.7%; in the assay on MOLT-4 leukemia, 65.5%; in the assay with SR leukemia, 7.74% (active); in the assay on RPMI-8226 leukemia, 73.4%. For the same compound, the growth with OVCAR-5 ovarian was 71.8%; in the assay with OVCAR-4 ovarian it was 73.5%; in the assay with SK-OV-3 ovarian, 68.8%; in the assay with IGROV1 ovarian it was 83.5%; in the assay on OVCAR-3 ovarian it was 80%; with HS 578T breast, 85%.
`CCCCCCn1c(-c2ccc(C(=O)O/N=C(\N)c3ccc4c(c3)OCO4)cc2)nc(-c2ccccc2)c1-c1ccccc1`: the growth with SK-MEL-2 melanoma was 70.9%; in the assay on EKVX NSCLC, -33.5% (active); with SN12C renal, -7.53% (active); in the assay with UO-31 renal, -89.2% (active); with TK-10 renal, -9.77% (active); in the assay with ACHN renal, -88.2% (active). Moreover, the growth was -21.3% (active) with CAKI-1 renal; 37.2% with A498 renal; -34.4% (active) in the assay with CCRF-CEM leukemia; 0.83% (active) in the assay on MOLT-4 leukemia; -26.3% (active) in the assay on SR leukemia; 17.7% in the assay with OVCAR-8 ovarian. Moreover, the growth with OVCAR-5 ovarian is 43.2%; in the assay on OVCAR-4 ovarian, 39.6%; in the assay on SK-OV-3 ovarian, 98.7%; with IGROV1 ovarian, -68.5% (active); with OVCAR-3 ovarian, 32.4%; in the assay on HS 578T breast it was 4.78% (active).
For `NCCNc1nc2ccccc2c2c(=O)c3cc(F)ccc3sc12`, the growth was 112% in the assay on SK-MEL-2 melanoma; 78.2% in the assay with EKVX NSCLC; 71.1% in the assay with SN12C renal; 47.3% in the assay on UO-31 renal; 101% in the assay with TK-10 renal; 54.5% in the assay with ACHN renal. For the same compound, the growth in the assay with CAKI-1 renal is 45.1%; with A498 renal it was 49.4%; in the assay with CCRF-CEM leukemia, 45.7%; in the assay on MOLT-4 leukemia it was 46.6%; in the assay on SR leukemia, -20.5% (active); with OVCAR-8 ovarian it was 79.2%. The growth in the assay on OVCAR-5 ovarian is 91.4%; in the assay on OVCAR-4 ovarian, 60.3%; in the assay on SK-OV-3 ovarian it was 83.3%; in the assay on IGROV1 ovarian, 70.9%; in the assay with OVCAR-3 ovarian, 66.8%; with HS 578T breast it was 74.8%.
With `CCCCCCNC(=O)Oc1ccc(/C(=C(\C)c2ccc(Cl)cc2)c2ccc(OCCN3CCCCC3)cc2)cc1`, the growth with SK-MEL-2 melanoma is 86.4%; in the assay on EKVX NSCLC, 52.8%; in the assay with SN12C renal, 55.9%; with UO-31 renal it was 32.6%; in the assay on TK-10 renal, 89.6%; in the assay on ACHN renal, 76.3%. For the same compound, the growth with CAKI-1 renal was 63.8%; in the assay with A498 renal it was 76.1%; in the assay with CCRF-CEM leukemia, 34%; with MOLT-4 leukemia, 10.9%; in the assay on SR leukemia, -22.4% (active); in the assay on RPMI-8226 leukemia, 17.7%. Also, the growth with OVCAR-5 ovarian is 72%; with OVCAR-4 ovarian, 36.7%; in the assay on SK-OV-3 ovarian it was 56.3%; in the assay with IGROV1 ovarian it was 54.8%; in the assay with OVCAR-3 ovarian, 58.4%; in the assay on HS 578T breast, 65.2%. In addition, in the assay on NCI/ADR-RES ovarian, the growth is 63.5%.
With `COc1cc2oc(-c3ccc(O)cc3)cc(=O)c2c(O)c1-c1c(OC)cc(O)c2c(=O)cc(-c3ccc(O)cc3)oc12`, the growth with SK-MEL-2 melanoma is 51.9%; with EKVX NSCLC, 85.5%; in the assay with SN12C renal, 15.8%; in the assay with UO-31 renal, 14.6%; in the assay on TK-10 renal, 75.3%; in the assay with ACHN renal it was 49.4%. In addition, the growth is 26.9% in the assay on CAKI-1 renal; 83.9% in the assay on A498 renal; 44.9% in the assay with CCRF-CEM leukemia; 32.6% in the assay with MOLT-4 leukemia; 5.09% (active) in the assay on SR leukemia; 28.1% in the assay with OVCAR-8 ovarian. For the same compound, the growth in the assay on OVCAR-5 ovarian is 101%; with OVCAR-4 ovarian, 67.8%; in the assay with SK-OV-3 ovarian, 37.5%; with IGROV1 ovarian, 16.7%; with OVCAR-3 ovarian it was 29.3%; in the assay with HS 578T breast it was 17.5%.
